Results: the supplement of paper PMC12282887
± gives the standard deviation of the averaged measurements.

Test system: E. coli BW25113 marRABp lux reporter
Assay: promoter activity interaction Z-score (Lux/OD deviation from empty-vector control); higher = stronger promoter induction by the compound
Description: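 E. coli BW25113 (wild type or ΔmarA/ΔsoxS/Δrob) carrying pTU175 luxCDABE promoter reporters was grown in LB in 384-well plates at 37°C with each of 94 compounds at 4 two-fold concentrations, in biological duplicates. Luminescence and OD600 were read every 30 min for 12 h and integrated as AUC over 8 h (0-8 h WT, 1-9 h mutants). Lux AUC was divided by OD AUC; the interaction score is the residual of a Huber robust fit of each promoter against the empty-vector control, then Z-transformed per promoter.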

SMILES: CCC[C@@H]1C[C@@H](C(=O)N[C@@H]([C@H]2O[C@H](SC)[C@H](O)[C@@H](O)[C@H]2O)[C@H](C)Cl)N(C)C1 [Clindamycin]
- promoter activity interaction Z-score (0.26 µg/ml, genetic background: wild type): 0.333 ± 0.029
- promoter activity interaction Z-score (0.26 µg/ml, genetic background: ΔmarA): 0.0595 ± 0.25
- promoter activity interaction Z-score (0.26 µg/ml, genetic background: Δrob): 0.168 ± 0.043
- promoter activity interaction Z-score (0.26 µg/ml, genetic background: ΔsoxS): 0.145 ± 0.068
- promoter activity interaction Z-score (0.52 µg/ml, genetic background: wild type): -0.369 ± 0.4
- promoter activity interaction Z-score (0.52 µg/ml, genetic background: ΔmarA): 0.0444 ± 0.093
- promoter activity interaction Z-score (0.52 µg/ml, genetic background: Δrob): 0.0402 ± 0.096
- promoter activity interaction Z-score (0.52 µg/ml, genetic background: ΔsoxS): 0.279 ± 0.051
- promoter activity interaction Z-score (1 µg/ml, genetic background: wild type): 0.363 ± 0.56
- promoter activity interaction Z-score (1 µg/ml, genetic background: ΔmarA): -0.225 ± 0.051
- promoter activity interaction Z-score (1 µg/ml, genetic background: Δrob): 0.279 ± 0.32
- promoter activity interaction Z-score (1 µg/ml, genetic background: ΔsoxS): 0.414 ± 0.023
- promoter activity interaction Z-score (2.1 µg/ml, genetic background: wild type): 0.13 ± 0.11
- promoter activity interaction Z-score (2.1 µg/ml, genetic background: ΔmarA): -0.108 ± 0.33
- promoter activity interaction Z-score (2.1 µg/ml, genetic background: Δrob): 0.449 ± 0.032
- promoter activity interaction Z-score (2.1 µg/ml, genetic background: ΔsoxS): 0.869 ± 0.17

SMILES: COc1ccc2[nH]c([S+]([O-])Cc3ncc(C)c(OC)c3C)nc2c1 (stereo not drawn) [Omeprazole]
- promoter activity interaction Z-score (21.6 µg/ml, genetic background: wild type): -0.572 ± 0.095
- promoter activity interaction Z-score (21.6 µg/ml, genetic background: ΔmarA): -0.27 ± 0.18
- promoter activity interaction Z-score (21.6 µg/ml, genetic background: Δrob): -0.128 ± 0.18
- promoter activity interaction Z-score (21.6 µg/ml, genetic background: ΔsoxS): -0.226 ± 0.23
- promoter activity interaction Z-score (43.2 µg/ml, genetic background: wild type): -0.301 ± 0.098
- promoter activity interaction Z-score (43.2 µg/ml, genetic background: ΔmarA): -0.0417 ± 0.55
- promoter activity interaction Z-score (43.2 µg/ml, genetic background: Δrob): -0.0764 ± 0.16
- promoter activity interaction Z-score (43.2 µg/ml, genetic background: ΔsoxS): -0.0512 ± 0.083
- promoter activity interaction Z-score (86.4 µg/ml, genetic background: wild type): -0.582 ± 0.15
- promoter activity interaction Z-score (86.4 µg/ml, genetic background: ΔmarA): -0.305 ± 0.32
- promoter activity interaction Z-score (86.4 µg/ml, genetic background: Δrob): -0.229 ± 0.12
- promoter activity interaction Z-score (86.4 µg/ml, genetic background: ΔsoxS): -0.22 ± 0.21
- promoter activity interaction Z-score (172.7 µg/ml, genetic background: wild type): -0.5175 ± 0.0031
- promoter activity interaction Z-score (172.7 µg/ml, genetic background: ΔmarA): -0.6 ± 0.24
- promoter activity interaction Z-score (172.7 µg/ml, genetic background: Δrob): -0.408 ± 0.15
- promoter activity interaction Z-score (172.7 µg/ml, genetic background: ΔsoxS): -0.421 ± 0.089

SMILES: C[C@]12CCC(=O)C=C1CC[C@@H]1[C@@H]2[C@@H](O)C[C@@]2(C)[C@H]1CC[C@]2(O)C(=O)CO [Hydrocortisone]
- promoter activity interaction Z-score (22.7 µg/ml, genetic background: wild type): -0.21 ± 0.0069
- promoter activity interaction Z-score (22.7 µg/ml, genetic background: ΔmarA): -0.342 ± 0.029
- promoter activity interaction Z-score (22.7 µg/ml, genetic background: Δrob): -0.0926 ± 0.12
- promoter activity interaction Z-score (22.7 µg/ml, genetic background: ΔsoxS): -0.27 ± 0.066
- promoter activity interaction Z-score (45.3 µg/ml, genetic background: wild type): -0.258 ± 0.11
- promoter activity interaction Z-score (45.3 µg/ml, genetic background: ΔmarA): -0.377 ± 0.024
- promoter activity interaction Z-score (45.3 µg/ml, genetic background: Δrob): -0.12 ± 0.044
- promoter activity interaction Z-score (45.3 µg/ml, genetic background: ΔsoxS): -0.15 ± 0.019
- promoter activity interaction Z-score (90.6 µg/ml, genetic background: wild type): -0.225 ± 0.18
- promoter activity interaction Z-score (90.6 µg/ml, genetic background: ΔmarA): -0.395 ± 0.011
- promoter activity interaction Z-score (90.6 µg/ml, genetic background: Δrob): -0.23 ± 0.18
- promoter activity interaction Z-score (90.6 µg/ml, genetic background: ΔsoxS): -0.551 ± 0.19
- promoter activity interaction Z-score (181.2 µg/ml, genetic background: wild type): -0.465 ± 0.21
- promoter activity interaction Z-score (181.2 µg/ml, genetic background: ΔmarA): -0.467 ± 0.023
- promoter activity interaction Z-score (181.2 µg/ml, genetic background: Δrob): -0.34 ± 0.16
- promoter activity interaction Z-score (181.2 µg/ml, genetic background: ΔsoxS): -0.371 ± 0.24
